Assay outcomes as filed in PubChem BioAssay.
Sampled rows, rich in hits. Any-hit rate of the full collection: about 19%.
IL-1B inflam inh: qHTS for Inhibitors of Inflammasome Signaling: IL-1-beta AlphaLISA Primary Screen; 4.7% of 360,000 active; activity change, % at 57.5 µM; THP-1 LPS/ATP IL-1B secretion, AlphaLISA, 16 h; stronger effect = lower value; AID 743279, 2014; in the data active = activity change below about -50%; inconclusive = mostly about -30% to -49%
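Secreted IL-1B measured by AlphaLISA bead assay after 16 h compound exposure of THP-1 cells; compounds (final up to 57.5 uM) added 1 h before LPS (250 ng/mL) and ATP (1.25 mM) stimulation; lower signal means less secretion.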
DT40 TDP1 no CPT: qHTS for Inhibitors of human tyrosyl-DNA phosphodiesterase 1 (TDP1): qHTS in cells in absence of CPT. AID 686978, 2013. DT40 Tdp1-/- hTDP1 cells, no CPT, ATP luminescence, 48 h. Potency, µM (doses to about 46.2 µM), most hits filed as inhibitors. 15% of 420,000 active; note: nearly all actives have a fitted effect of over 55% in size
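DT40 Tdp1-/-;hTDP1 cells, no CPT (DMSO vehicle only), 400 cells/well; compounds pin-transferred; ≥48 hr, 37 °C; CellTiter-Glo 30 min RT dark, luminescence read.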
DT40 TDP1 CPT: qHTS for Inhibitors of human tyrosyl-DNA phosphodiesterase 1 (TDP1): qHTS in cells in presence of CPT | chicken DT40 Tdp1-/-;hTDP1 cells + 20 nM CPT, ATP luminescence, 48 h | Potency, µM (titrated, usually from 46.2 µM), hits mostly inhibitors | 12% of 420,000 active | AID 686979, 2013; note: nearly all actives have a fitted effect of over 55% in size
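Chicken DT40 Tdp1-/- cells stably complemented with human TDP1 were seeded at 400 cells/well in medium containing 20 nM camptothecin, exposed to pin-transferred compounds, and grown at 37 °C for at least 48 hr. Viability was read as ATP luminescence.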
HT1080-NT tox: qHTS for induction of synthetic lethality in tumor cells producing 2HG: qHTS for the HT-1080-NT fibrosarcoma cell line. HT-1080-NT fibrosarcoma viability, CellTiter-Glo ATP luminescence, 48 h. Potency, µM (highest dose often 46.1 µM), most hits filed as cytotoxic. 1.6% of 360,000 active;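 note: NT is the 2HG producing partner of a matched IDH1 knockdown line; nearly all actives have a fitted effect of over 55% in size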
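HT-1080-NT; 750 cells/well; 5% FBS RPMI; 48 h compound, 37 degrees C; CellTiter-Glo luminescence; curve fitting and curve-class assignment.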
HT1080 IDH1KD tx: qHTS for induction of synthetic lethality in tumor cells producing 2HG: qHTS for the HT-1080-IDH1KD cell line; HT-1080 IDH1 knockdown viability, ATP luminescence, 48 h; Potency, µM (highest dose often 46.1 µM), actives largely listed as cytotoxic; 2% of 360,000 active; AID 686971, 2013
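Luminescent ATP read-out (CellTiter-Glo, 10 min at room temperature) after 48 h compound exposure at 37 °C gave viability of IDH1-knockdown HT-1080 cells. Activity was normalised to DMSO and cell-free wells, then fitted as concentration-response curves.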
Hits are given with their value; - = inactive; ? = inconclusive; . = no result shown; ! = a repeat was not active; [ ] = remark or other dose. Unless noted, calls come from the whole dose curve; as a rule, active = well fitted curve in the direction sought with a large enough effect; inconclusive = small, poorly fitted or top-dose-only effect, or another doubt; inactive = no such curve, though single readings can be large; an effect the other way counts as inactive or inconclusive.

SMILES	IL-1B inflam inh	DT40 TDP1 no CPT	DT40 TDP1 CPT	HT1080-NT tox	HT1080 IDH1KD tx
CCCCNC(=O)C1(C)CCCCN1C(=O)c1oc2ccccc2c1C (stereo not drawn)	-	10µM	15µM	-	-
COCCNC(=O)Nc1ccc2c(c1)N(C)C(=O)c1ccccc1S2	-	-	-	-	-
CC1(C(=O)Nc2nccs2)CCN1C(=O)CC(c1ccccc1)c1ccccc1 (stereo not drawn)	-	20.6µM	16.4µM	-	-
COc1ccccc1Cc1c(-c2ccco2)nc2cc(C)c(Br)c(C)n12	-	23µM	?	?	?
COc1ccc(NC(=O)CSC2=Nc3ccccc3C3=NC(CCC(=O)NCc4ccc(F)cc4)C(=O)N23)cc1Cl (stereo not drawn)	.	15µM	?	.	.
O=C(Cc1cc(=O)oc2cc(O)ccc12)NC(Cc1ccc(Cl)cc1)C(=O)O (stereo not drawn)	-	?	-	-	-
Cc1ccc(CCNC(=O)c2ccc(CS(=O)(=O)c3ccccc3C)o2)cc1	-	-	-	-	-
COc1ccc(OC)c(NC(=O)c2cccc3c2C(=O)N(C2CCCCC2)C3)c1	-	16.4µM!	?	-	-
CCCCN(C(=O)CSc1nnc(-c2ccc(OC)cc2)n1C(C)C)c1c(N)n(Cc2ccccc2)c(=O)[nH]c1=O	?	?	-	-	-
COc1cc(N2CCCC2)c(OC)cc1/C=C(/C#N)c1cccc(F)c1	-	?	?	-	-
CCN(CC)c1ncnc2c1ncn2[C@H]1CN(Cc2ccc(Cl)cc2)C[C@@H](CO)O1	-	16µM	29µM	-	-
CCc1nnc(NC(=O)CSc2nnc3c(C)cc4c(C)ccc(C)c4n23)s1	-	4.6µM	3.7µM	5.8µM	6.5µM
Nc1nc(-c2ccccc2)c(C(=O)Nc2ccccc2)s1	-	?	-	-	-
COc1cccc(-c2nc(CS(=O)(=O)CC(=O)Nc3cc(OC)ccc3OC)c(C)o2)c1	-	5.8µM	?	-	-
Nc1ccc(S(=O)(=O)Nc2nccc(/C=C/c3ccc([N+](=O)[O-])cc3)n2)cc1	?	-	-	-	-
COc1ccc(NC(=O)c2nc(SC)ncc2Cl)cc1	-	-	-	-	-
COc1ccc(N(CC(=O)Nc2ccc3c(c2)OCCO3)S(=O)(=O)c2cccc(C)c2)cc1	-	?	26µM	-	-
COc1ccc(CNC(=O)C(c2ccncc2)N(C(=O)Cc2cccs2)c2ccccc2C)cc1 (stereo not drawn)	-	-	-	-	-
O=C1/C(=C\c2ccc(C(F)(F)F)cc2)CSc2sccc21	-	-	-	-	-
CCc1nnc(NC(=O)CSc2nnc(-c3ccncc3)n2C)s1	-	-	-	-	-
CCCCCOc1ccc(Cn2c(=O)oc3ccc(C)cc32)cc1OC	.	20.6µM	25.9µM	.	.
COCCCn1c(Cc2csc(Nc3ccc(F)cc3)n2)nnc1SCC(N)=O	-	-	-	-	-
CC(C)(C)C(=O)Nc1ccc(N2CCN(c3ccc(C(F)(F)F)cn3)CC2)nc1	-	1.46µM	?	-	-
CCOC(=O)c1c(C=O)c(C)n(Cc2ccc(C)cc2)c1C	-	23µM	?	-	?
CCCC(=O)NCCCc1nc2ccccc2n1C(C)C	-	15µM	?	-	-
SMILES	IL-1B inflam inh	DT40 TDP1 no CPT	DT40 TDP1 CPT	HT1080-NT tox	HT1080 IDH1KD tx
Nc1c(Cl)cc(C2=NCCn3c2c2ccc(C(F)(F)F)cc2[n+]3[O-])cc1Cl	-	?	?	-	-
Cc1ccc(C(=O)Nc2ncccc2O)o1	-	?	-	-	-
CC(C)c1ccc(NC(=O)c2ccc(F)c(S(=O)(=O)N3CCCC3)c2)cc1	.	?	10µM	.	.
NC(=S)N/N=C/c1ccccc1O	-	?	?	-	-
CC(C)NC(=O)C1(C)CN(S(C)(=O)=O)CC(=O)N1CCCn1ccnc1 (stereo not drawn)	-	-	-	-	-
COc1cc(/C=C/c2ccc3cccc(O)c3n2)cc(Br)c1OC	?	18µM	12µM	?	?
CC(=O)Nc1cc(-c2ccc(C(=O)N3CCOCC3)cc2)cn2c(-c3ccc(C(C)=O)cc3)cnc12	-	12µM	26µM	-	-
O=C(NC1CCCCCC1)C(=S)NC1CCCCC1	-	-	-	-	-
Cn1nccc1C(=O)N1CCN(c2ccccc2F)CC1	-	-	-	-	-
Cc1ccc(C(=O)NNS(=O)(=O)c2ccc(F)cc2)cc1	-	-	-	-	-
COc1ccc(NC(=O)CSc2nccn2-c2cccc(OC)c2)cc1	-	-	-	-	-
O=c1cc(N2CCN(c3cccc(Cl)c3)CC2)[nH]c(=O)n1C1CCCCC1	-	1.6µM	?	-	-
COc1ccc(C(=O)N/C(=C\c2cn(C)c3ccccc23)C(=O)N2CCN(C)CC2)cc1	-	-	-	-	-
COc1ccc(-c2cccc(-c3cc(=O)oc4cc(OC)c(OC)c(OC)c34)c2)cc1	-	?	?	?	?
CCC(CC)C(=O)N(C)c1c(C)nc2c(OCc3ccc(C(F)(F)F)cc3)cccn12	?	18.4µM	23.1µM	?	?
CCOC(=O)COc1cccc2c(=O)n(CC(=O)NCc3ccccc3)ccc12	-	0.65µM	1µM	0.52µM	0.46µM
c1ccc2c(OCCCCN3CCCC3)cccc2c1	-	26µM	?	-	-
CNC(=S)N(Cc1ccc2c(c1)OCO2)C1CC(=O)N(c2ccc(F)cc2)C1=O (stereo not drawn)	-	21µM	?	-	-
COc1cc(CNC(=O)Nc2nc(C(N)Cc3ccc(Cl)cc3)cs2)cc(OC)c1OC (stereo not drawn)	-74	18µM	?	6.5µM	?
COCCNC(=O)c1ccc2c(c1)ncn2-c1cc(C)ccc1OC	.	-	-	.	.
COC(=O)C1CCN(Cc2ccc3c(c2)CN(C(=O)C(C)N2CCOCC2)CCO3)CC1 (stereo not drawn)	.	-	-	.	.
CCOc1ccc(N(CC(=O)NCCc2ccccc2)S(=O)(=O)c2ccccc2)cc1	-	-	-	-	-
COc1cc(C(=O)OCC(=O)NC(N)=O)cc(CN2C(=O)c3ccccc3C2=O)c1OC	-	-	-	-	-
